In one assay the target is T1, Serine/threonine-protein kinase Nek2 (Homo sapiens) (UniProt P51955).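 Further: reported values are mean percent inhibition of NEK2.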
T1 sequence (whole entry): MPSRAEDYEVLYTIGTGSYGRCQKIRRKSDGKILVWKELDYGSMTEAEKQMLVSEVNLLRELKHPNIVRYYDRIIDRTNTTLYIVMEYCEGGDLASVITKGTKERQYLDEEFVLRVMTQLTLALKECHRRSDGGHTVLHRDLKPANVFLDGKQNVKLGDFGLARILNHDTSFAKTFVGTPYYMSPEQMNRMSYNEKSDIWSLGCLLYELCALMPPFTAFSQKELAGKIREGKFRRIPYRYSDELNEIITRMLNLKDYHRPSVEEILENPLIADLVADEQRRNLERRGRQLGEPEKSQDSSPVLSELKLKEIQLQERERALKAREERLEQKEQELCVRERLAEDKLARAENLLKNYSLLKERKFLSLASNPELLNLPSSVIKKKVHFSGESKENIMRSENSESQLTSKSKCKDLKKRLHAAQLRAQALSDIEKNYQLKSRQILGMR
As to conditions: at 1 µM.
Serine/threonine-protein kinase Nek6 (Homo sapiens), sequence (Q9HC98 whole entry): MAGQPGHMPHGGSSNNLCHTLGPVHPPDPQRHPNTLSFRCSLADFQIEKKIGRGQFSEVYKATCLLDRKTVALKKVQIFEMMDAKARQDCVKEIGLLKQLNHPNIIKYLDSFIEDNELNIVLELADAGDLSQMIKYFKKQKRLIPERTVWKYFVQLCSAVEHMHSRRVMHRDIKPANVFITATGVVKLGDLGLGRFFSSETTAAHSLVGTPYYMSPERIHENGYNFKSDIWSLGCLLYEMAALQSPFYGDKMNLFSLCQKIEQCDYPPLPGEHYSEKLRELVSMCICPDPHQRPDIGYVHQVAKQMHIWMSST
In general, inhibition refers to the relative decrease from the control value, in per cent. Turning to `O=C(Nc1n[nH]c2cc(-c3cc(F)ccc3F)ccc12)C1CC1`, the inhibition is 2.03%. Still for that read-out and setting: with `CN(c1ccc(NC(=O)Nc2c(Cl)cccc2Cl)cc1)c1ccnc(Nc2cccc(CS(C)(=O)=O)c2)n1` the figure was 1.07%. The same measure, in the same setting: with `COc1cc2ncn(-c3cc(OCc4ccccc4C(F)(F)F)c(C(C)=O)s3)c2cc1OC` the figure was 4.69%; with `COc1cc(Nc2ncc3c(C)nc(-c4cccc(Oc5ccccc5)c4)n3n2)cc(OC)c1OC`, 31.6%. Consider `CNC(=O)c1cncc(/C=C/c2c(C)cccc2C)c1`, for which the inhibition was -0.77%. On the same count and under the same terms, next, `NCc1ccc(-n2c(-c3nonc3N)nc3cnccc32)cc1`: 7.8%; `O=C1Nc2ccc(I)cc2C1=Cc1cc(Br)c(O)c(Br)c1`: 3.15%; `NS(=O)(=O)c1ccc(Nc2cc(-c3ccc(O)c(F)c3)n[nH]2)cc1`: -3.05%.

For `CN(C)c1ccc2c(c1)/C(=C/Nc1ccc(S(N)(=O)=O)cc1)C(=O)N2`, the inhibition amounted to 3.05%. In the case of `Fc1ccc(-c2ncn(C3CCNCC3)c2-c2ccnc(Oc3ccc(F)c(F)c3)n2)cc1`, the inhibition came to 4.23%. Same read-out and setting: with `N#Cc1ccc(Oc2nccc(-c3c(-c4ccc(F)cc4)ncn3C3CCNCC3)n2)cc1` the figure was 4.63%.

Regarding `COc1cc(C)c(N(C)C(=O)CN(C)C)cc1Nc1nc(Nc2cccc(F)c2C(N)=O)c2cc[nH]c2n1`, the inhibition was determined as 3.64%. Still for that read-out and setting: next, `COc1cc2ncn(-c3cc(OCc4cccs4)c(C(N)=O)s3)c2cc1OC`: 15.3%. Regarding `CCc1cccc(CC)c1/C=C/c1cncc(C(=O)NC)c1`, the inhibition came to 3.05%.

As to `COc1ccc(C2=C(N3CCc4ccccc43)C(=O)NC2=O)cc1`, the inhibition was determined as 6.47%.

For `Fc1ccc(-c2c(-c3ccncc3)nc3n2CCS3)cc1`, the inhibition was found to be 2.6%.

On to `CCS(=O)(=O)c1ccc(OC)c(Nc2ncc(-c3ccccc3Cl)o2)c1`, for which the inhibition was found to be 0.79%. Still for that read-out and setting: next, `CN(C)CCOc1ccc(-c2cc(-c3ccc4c(c3)CCC4=NO)c(-c3ccncc3)o2)cc1`: 0.32%.

A further assay concerns the target Serine/threonine-protein kinase Nek6 (Homo sapiens) (UniProt Q9HC98). To be noted: at 0.1 µM.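 Further: values are the mean percent inhibition of NEK6.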
As for `C/C(Nc1ccc(S(N)(=O)=O)cc1)=C1/C(=O)Nc2ccccc21`, the inhibition was -4.26%. Still for that read-out and setting: with `NC(=O)Cc1ccccc1Oc1nccc(-c2c(-c3ccc(F)cc3)ncn2C2CCNCC2)n1` the figure was 0.28%. The same measure, in the same setting: with `Fc1ccc(-c2ncn(CCCN3CCOCC3)c2-c2ccncc2)cc1` the figure was 1.11%; with `c1ccc(Oc2ccc(Nc3ncc(-c4ccccc4)o3)cc2)cc1`, -0.2%.

Consider `COc1ccc2cc(-c3c(-c4ccncc4)nc(-c4ccc(S(C)(=O)=O)cc4C)n3C)ccc2c1`, for which the inhibition was 0.49%.

Regarding `O=C(NCC1CC1)c1ccc(-c2cccc(C(=O)NC3CC3)c2)cc1`, the inhibition amounted to 1.75%.

On to `O=C(Nc1ccc(Oc2ccc3[nH]c(NC(=O)c4ccccc4)nc3c2)cc1)Nc1cc(C(F)(F)F)ccc1F`, for which the inhibition stood at 3.73%.

With `COc1cc2ncn(-c3cc(OCCc4ccccc4)c(C(N)=O)s3)c2cc1OC`, the inhibition was -0.94%.

With `C[C@@H](Oc1cc(-n2cnc3ccc(OCC4CCN(C)CC4)cc32)sc1C(N)=O)c1ccccc1Cl`, the inhibition turned out to be 0.14%.

Consider `CS(=O)(=O)CCNCc1cc(-c2cc3c(Nc4ccc(OCc5cccc(F)c5)c(Cl)c4)ncnc3s2)cs1`, for which the inhibition came to 1.2%. With `CCc1nccc2c1nc(-c1nonc1N)n2CC`, the inhibition worked out at 0.37%. On to `COc1cccc(/C=N/Nc2ncnc3c2cnn3-c2cccc(OC)c2)c1`, for which the inhibition worked out at 1.07%. Same read-out and setting: with `COc1ccc2cc(-c3c(-c4ccncc4)nc(-c4ccc([S+](C)[O-])cc4C)n3C)ccc2c1` (configuration not stated) the figure was 0.58%. Still for that read-out and setting: next, `O=C(Nc1n[nH]c2nc(-c3ccco3)ccc12)C1CC1`: 1.86%; `Cc1ccc(C(=O)NC(C)C)cc1-c1ccc(C(=O)NCC2CC2)cc1`: -3.09%. Same read-out and setting: next, `FC(F)(F)c1cccc(Nc2nccc(-c3cnn4nc(-c5ccccc5)ccc34)n2)c1`: -0.41%.

In the case of `O=C(Nc1n[nH]c2cc(-c3cc(F)ccc3F)ccc12)C1CC1`, the inhibition is 1.92%.

Turning to `CN(c1ccc(NC(=O)Nc2c(Cl)cccc2Cl)cc1)c1ccnc(Nc2cccc(CS(C)(=O)=O)c2)n1`, the inhibition came to 0.64%. Same read-out and setting: with `COc1cc2ncn(-c3cc(OCc4ccccc4C(F)(F)F)c(C(C)=O)s3)c2cc1OC` the figure was 1.95%; with `COc1cc(Nc2ncc3c(C)nc(-c4cccc(Oc5ccccc5)c4)n3n2)cc(OC)c1OC`, 2.7%.

Consider `CNC(=O)c1cncc(/C=C/c2c(C)cccc2C)c1`, for which the inhibition is 1.65%. `NCc1ccc(-n2c(-c3nonc3N)nc3cnccc32)cc1`: the inhibition was 3.51%. For the molecule `O=C1Nc2ccc(I)cc2C1=Cc1cc(Br)c(O)c(Br)c1`, the inhibition is 1.35%. As for `NS(=O)(=O)c1ccc(Nc2cc(-c3ccc(O)c(F)c3)n[nH]2)cc1`, the inhibition is -4.94%. Still for that read-out and setting: with `CN(C)c1ccc2c(c1)/C(=C/Nc1ccc(S(N)(=O)=O)cc1)C(=O)N2` the figure was 0.8%.

For `Fc1ccc(-c2ncn(C3CCNCC3)c2-c2ccnc(Oc3ccc(F)c(F)c3)n2)cc1`, the inhibition was determined as 0.84%.

As to `N#Cc1ccc(Oc2nccc(-c3c(-c4ccc(F)cc4)ncn3C3CCNCC3)n2)cc1`, the inhibition amounted to 3.13%.

With `COc1cc(C)c(N(C)C(=O)CN(C)C)cc1Nc1nc(Nc2cccc(F)c2C(N)=O)c2cc[nH]c2n1`, the inhibition was found to be 1.26%. Still for that read-out and setting: next, `COc1cc2ncn(-c3cc(OCc4cccs4)c(C(N)=O)s3)c2cc1OC`: 3.67%; `CCc1cccc(CC)c1/C=C/c1cncc(C(=O)NC)c1`: 0.31%. Still for that read-out and setting: with `COc1ccc(C2=C(N3CCc4ccccc43)C(=O)NC2=O)cc1` the figure was 2.74%. Still for that read-out and setting: next, `Fc1ccc(-c2c(-c3ccncc3)nc3n2CCS3)cc1`: -0.57%.

As to `CCS(=O)(=O)c1ccc(OC)c(Nc2ncc(-c3ccccc3Cl)o2)c1`, the inhibition worked out at 1.4%.

For the molecule `CN(C)CCOc1ccc(-c2cc(-c3ccc4c(c3)CCC4=NO)c(-c3ccncc3)o2)cc1`, the inhibition is -0.38%.
